# Measured values: PubChem BioAssay AID2284158 (EPA ToxCast)
# The source made the active and inactive calls. The calls were made as follows: active = hit-call score of the fitted dose curve at least 0.9, where 1 is the maximum; inconclusive = response in the unintended direction; inactive = score below 0.9.
# Target: D(1A) dopamine receptor (Homo sapiens) (UniProt P21728)
# Assay: ERF_FR_GPCR_hDRD1: Eurofins (ERF) G Protein-Coupled Receptor (GPCR) Radioligand Binding LeadHunter Assay for human Dopamine Receptor D1 Antagonism, conducted at France lab site
# Procedure: ERF_FR_GPCR_hDRD1 is a biochemical, single-readout assay that uses extracted gene-proteins in a cell-free assay. Measurements were taken 1 hour after chemical dosing in a 96-well plate. See D1 Human Dopamine GPCR Binding (Antagonist Radioligand) Assay, Cerep.ERF_FR_GPCR_hDRD1 is an assay component calculated from the ERF_FR_GPCR_hDRD1 assay. It is designed to measure radioligand binding using a type of binding reporter as detected by scintillation counting with radiometry technology.Data from the assay component ERF_FR_GPCR_hDRD1 was analyzed at the assay endpoint, ERF_FR_GPCR_hDRD1, in the positive analysis fitting direction relative to DMSO as the negative control and baseline of activity. Using a type of binding reporter, loss-of-signal activity can be used to understand changes in binding as they relate to gene DRD1. To generalize the intended target to other relatable targets, this assay endpoint is annotated to the gpcr intended target family, where the subfamily is dopamine.
# Human cells are incubated for 60 minutes at room temprature with [3H]SCH 23390 ligand (0.3 nM) and SCH 23390 as control inhibitor.Test Sample Requirements: Minimum for 1) Screen: 60 ul of 10 mM stock -OR- 1 mg (pre-weighed) for 10 uM final testing. 2) Dose Response: 90 ul of 10 mM stock -OR- 1 mg (pre-weighed) for a top concentration at 10 uM.
# D(1A) dopamine receptor (Homo sapiens), sequence (P21728 whole entry, looked up): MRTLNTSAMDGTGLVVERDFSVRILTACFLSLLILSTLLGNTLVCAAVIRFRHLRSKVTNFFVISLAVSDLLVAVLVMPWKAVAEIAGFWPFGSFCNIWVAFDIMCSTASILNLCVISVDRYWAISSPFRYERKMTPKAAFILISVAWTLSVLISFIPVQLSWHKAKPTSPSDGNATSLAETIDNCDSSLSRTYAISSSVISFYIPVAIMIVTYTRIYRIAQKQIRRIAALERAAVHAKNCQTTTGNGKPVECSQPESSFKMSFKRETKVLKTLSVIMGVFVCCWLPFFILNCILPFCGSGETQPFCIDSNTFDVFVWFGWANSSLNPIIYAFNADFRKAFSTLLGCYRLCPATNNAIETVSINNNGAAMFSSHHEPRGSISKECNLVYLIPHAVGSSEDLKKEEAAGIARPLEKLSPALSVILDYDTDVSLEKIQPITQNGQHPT
Structure (SMILES),AC50,outcome
O=C(/C=C/c1ccc(O)cc1)CC(=O)/C=C/c1ccc(O)cc1,1.07 µM (active),–
COc1cc(/C=C/C(=O)CC(=O)/C=C/c2ccc(O)c(OC)c2)ccc1O,2.04 µM (active),–
COc1cc(CCC(=O)CC(=O)CCc2ccc(O)c(OC)c2)ccc1O,–,inactive
